Our source for the Potency and outcome values is PubChem BioAssay (Tox21).

Unmarked numbers belong to inactive results. Results filed as inconclusive are left out. Active and inactive are the calls of the source. Unless noted, calls follow the shape of the dose curve; as a rule, active = well fitted curve in the direction sought with a large enough effect in the repeat runs; inconclusive = weak or mixed curves; inactive = no such curve, though single readings can be large; an effect the other way counts as inactive or inconclusive.

Assay [1] deals with Estrogen receptor beta (Homo sapiens) (UniProt Q92731). As to the kind of experiment: qHTS assay to identify small molecule antagonists of the estrogen receptor beta (ER-beta) signaling pathway (AID 1259378; active = well fitted inhibition curve with a large enough effect in the signal ratio in the repeat runs, not every such curve was filed as active; the % refers to the signal ratio; also: potency is read from the fitted curve at half-maximal effect). The procedure, abridged: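 ER-beta-UAS-bla HEK293T cells in 2% charcoal-stripped FBS medium treated with compound plus 1nM final 17-beta-estradiol for 16 hr at 37C. Beta-lactamase reporter read by FRET substrate fluorescence after 2 hours at room temperature.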
Background: In qHTS, concentration-response curves come from the screen itself.

Assay [2] is described as follows: qHTS assay to identify small molecule antagonists of the estrogen receptor beta (ER-beta) signaling pathway - cell viability counter screen (AID 1259382). Also: nearly all actives have a fitted effect of over 55% in size. Also: potency is read from the fitted curve at half-maximal effect. The essentials: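 Luminescent ATP read-out (CellTiter-Glo, 30 min, RT) taken in the same wells as the bla reporter assay. HEK293T ER-beta-UAS-bla cells in 2% charcoal-stripped FBS were exposed to compounds with 1nM E2 for 16 hr at 37C.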

A short description of assay [3]: qHTS assay to identify small molecule agonists or antagonists of the thyroid stimulating hormone receptor (TSHR) signaling pathway - wild type cell line counter screen (AID 1259384; calls by dose curve). The procedure, abridged:
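Wild-type Hek293 cells, 800/well, 18 h at 37C, then compound with Ro20-1724 for 30 min RT. cAMP by HTRF (cAMP-d2/anti-cAMP cryptate), 1 h RT, fluorescence read. 15 concentrations, triplicates.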

In assay [4] the target is Thyrotropin receptor (Homo sapiens) (UniProt P16473). The experiment in a line: qHTS assay to identify small molecule antagonists of the thyroid stimulating hormone receptor (TSHR) signaling pathway (AID 1259385; calls by dose curve; also: nearly all actives have a fitted effect of over 20% in size; also: potency is read from the fitted curve at half-maximal effect). The essentials: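 TSHR-HEK293 cells (800/well) plated 18 h, then compounds with Ro20-1724 and TSH at 1.5 ng/mL final, 30 min at room temperature. cAMP quantified by HTRF (cAMP-d2/anti-cAMP-cryptate, 1 h); 15 concentrations in triplicate.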

Assay [5] can be described thus: qHTS assay to identify small molecule agonists of the estrogen receptor alpha (ER-alpha) signaling pathway in the presence of an antagonist - cell viability counter screen (AID 1259386). Also: nearly all actives have a fitted effect of over 30% in size. Also: potency is read from the fitted curve at half-maximal effect. The essentials: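 Read-out: CellTiter-Fluor fluorescence after 1hr reagent incubation, measured in the same wells as the luciferase readout. VM7Luc4E2 cells were exposed to 15 compound concentrations with 10.0nM ICI-182,780 for 22hr at 37C.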

Assay [6] is described as follows: qHTS assay to identify small molecule agonists of the TGF-beta/Smad signaling pathway - cell viability counter screen (AID 1346829). Also: nearly all actives have a fitted effect of over 45% in size. Also: potency is read from the fitted curve at half-maximal effect. The procedure, abridged: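 Tox21 qHTS format: SBE-bla HEK 293T cells treated with DMSO-dissolved compounds for 5 hr; CellTiter-Glo luminescence after 30 min at room temperature.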
Assay [7] can be described thus: qHTS assay to identify small molecule agonists of the TGF-beta/Smad signaling pathway (AID 1346859; active = well fitted activation curve with a large enough effect in the signal ratio in the repeat runs, not every such curve was filed as active; the % refers to the signal ratio; also: series mostly up to about 77 µM). The procedure, abridged: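 Dual-wavelength fluorescence (460/530 nm emission) quantified beta-lactamase expression under the Smad binding element in HEK 293T cells following 5 hr compound treatment at 37 C.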
The target of assay [8] is Thyrotropin-releasing hormone receptor (Homo sapiens) (UniProt P34981). As to the kind of experiment: qHTS assay to identify small molecule antagonists of the thyrotropin-releasing hormone receptor (TRHR) signaling pathway (AID 1346877; active = well fitted inhibition curve with a large enough effect in the repeat runs, not every such curve was filed as active; also: series mostly up to about 51 µM). The essentials: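 HEK293/TRHR cells, 18 h, 37 °C; Ca2+ dye 2 h; cpd 5 min RT; TRH 1 nM final; fluorescence read 3 min, 1 s intervals; 15 concs, triplicate.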

For assay [9] the target is unchanged. As to the kind of experiment: qHTS assay to identify small molecule agonists of the thyrotropin-releasing hormone receptor (TRHR) signaling pathway (AID 1346891; calls by dose curve;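 also: HEK293 cells expressing TRHR with calcium dye readout; series mostly up to about 58 µM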). The essentials: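 Kinetic fluorescence (3 min, 1 s intervals) reported intracellular calcium after compound transfer onto TRHR-Hek293 cells pre-loaded with dye for 2 h at 37 °C.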
The nature of assay [10]: qHTS assay to identify small molecule agonists of the estrogen receptor beta (ER-beta) signaling pathway - cell viability counter screen (AID 1259380). Also: nearly all actives have a fitted effect of over 30% in size. Also: potency is read from the fitted curve at half-maximal effect. The procedure, abridged:
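Luminescence read-out (CellTiter-Glo, 30 min, room temp) taken in the same wells as the beta-lactamase reporter assay; ER-beta-UAS-bla HEK293T cells exposed to DMSO-dissolved compounds for 16 hr at 37C in 2% charcoal-stripped FBS medium.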

Assay [11] addresses Estrogen receptor (Homo sapiens) (UniProt P03372). As to the kind of experiment: qHTS assay to identify small molecule agonists of the estrogen receptor alpha (ER-alpha) signaling pathway in the presence of an antagonist (AID 1259383; calls by dose curve; also: top concentration of the series differs between compounds; nearly all actives have a fitted effect of over 15% in size). The procedure, abridged: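 Luciferase luminescence (ONE-Glo, 30min at room temperature) measured in VM7Luc4E2 cells after 22hr compound exposure at 15 concentrations, with 10.0nM ICI-182,780 final present; cells express endogenous ER-alpha and carry four EREs upstream of luciferase.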

Assay [12] addresses Progesterone receptor (Homo sapiens) (UniProt P06401). The experiment in a line: qHTS assay to identify small molecule agonists of the progesterone receptor (PR) signaling pathway (AID 1346784; calls by dose curve; also: nearly all actives have a fitted effect of over 30% in size). The procedure, abridged:
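The screen uses PR-UAS-bla HEK 293T cells in charcoal-stripped serum (2%). Compounds are applied for 16 hr at 37C after a 6 hr pre-incubation, and reporter activity is detected with a FRET beta-lactamase substrate after 2 hr at room temperature.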

Assay [13] shares this target. The experiment in a line: qHTS assay to identify small molecule antagonists of the progesterone receptor (PR) signaling pathway (AID 1346795; active = well fitted inhibition curve with a large enough effect in the signal ratio in the repeat runs, not every such curve was filed as active; the % refers to the signal ratio; also: potency is read from the fitted curve at half-maximal effect). The essentials:
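After 6 hr plating at 37C in 2% stripped-serum medium, PR-UAS-bla HEK293T cells got compounds, then 1 nM R5020. Sixteen hours later, LiveBLAzer substrate was applied for 2 hr at room temperature and fluorescence was recorded.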

Assay [14] in a line: qHTS assay to identify small molecule antagonists of the progesterone receptor (PR) signaling pathway - cell viability counter screen (AID 1346798). Also: nearly all actives have a fitted effect of over 50% in size. Also: potency is read from the fitted curve at half-maximal effect. The procedure, abridged:
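Viability was determined by ATP-based luminescence (CellTiter-Glo) in PR-UAS-bla HEK293T cells cultured in 2% charcoal-stripped serum and incubated 16 hr with compounds under R5020 stimulation.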

Assay [15] is described as follows: qHTS assay to identify small molecule agonists of the progesterone receptor (PR) signaling pathway - cell viability counter screen (AID 1346799; calls by dose curve; also: nearly all actives have a fitted effect of over 45% in size; also: potency is read from the fitted curve at half-maximal effect). The essentials:
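Viability was scored by ATP luminescence (CellTiter-Glo, 30 min, room temperature) in the same wells used for the reporter readout, after 16 hr compound exposure of PR-UAS-bla HEK293T cells.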

The nature of assay [16]: qHTS assay to identify small molecule antagonists of the TGF-beta/Smad signaling pathway - cell viability counter screen (AID 1346824). Also: nearly all actives have a fitted effect of over 50% in size. Also: potency is read from the fitted curve at half-maximal effect. The procedure, abridged: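 SBE-bla HEK 293T cells, incubated overnight, then compound plus 0.25 ng/mL TGF-beta1 (stock added) for 5 hr at 37 C. Viability was read in the same wells by CellTiter-Glo luminescence after 30 min at room temperature.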

A short description of assay [17]: qHTS assay to identify small molecule agonists of the androgen receptor (AR) signaling pathway in the presence of an antagonist - cell viability counter screen (AID 1259379). Also: nearly all actives have a fitted effect of over 25% in size. Also: potency is read from the fitted curve at half-maximal effect. The procedure, abridged: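 Viability counter screen: CellTiter-Fluor fluorescence, measured in the same wells as the luciferase read-out. MDA-kb2 cells, 3,000/well, with nilutamide at 3.0uM final and compounds at 15 concentrations, 16 hr at 37C, 0% CO2.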

For assay [18], the target named is Androgen receptor (Homo sapiens) (UniProt P10275). As to the kind of experiment: qHTS assay to identify small molecule agonists of the androgen receptor (AR) signaling pathway in the presence of an antagonist (AID 1259381; calls by dose curve; also: nearly all actives have a fitted effect of over 15% in size). The procedure, abridged:
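Luciferase read-out (ONE-Glo, 30min room temperature) in MDA-kb2 MMTV-reporter cells; agonist mode run in presence of AR antagonist nilutamide, 3.0uM final. Compounds tested as 15-point series, 16hr exposure at 37C, 0% CO2.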

Assay [19] can be described thus: Human pregnane X receptor (PXR) small molecule agonists, qHTS cell viability counter screen (AID 1346977). Also: nearly all actives have a fitted effect of over 50% in size. Also: potency is read from the fitted curve at half-maximal effect. The essentials: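 HepG2 cells stably carrying the PXR-Luc reporter are cultured with 5% charcoal-stripped FBS and treated with compounds for 24hr. CellTiter-Fluor is added at 23hr and fluorescence is read after 1hr.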

Progesterone receptor (Homo sapiens), sequence (P06401 whole entry, looked up): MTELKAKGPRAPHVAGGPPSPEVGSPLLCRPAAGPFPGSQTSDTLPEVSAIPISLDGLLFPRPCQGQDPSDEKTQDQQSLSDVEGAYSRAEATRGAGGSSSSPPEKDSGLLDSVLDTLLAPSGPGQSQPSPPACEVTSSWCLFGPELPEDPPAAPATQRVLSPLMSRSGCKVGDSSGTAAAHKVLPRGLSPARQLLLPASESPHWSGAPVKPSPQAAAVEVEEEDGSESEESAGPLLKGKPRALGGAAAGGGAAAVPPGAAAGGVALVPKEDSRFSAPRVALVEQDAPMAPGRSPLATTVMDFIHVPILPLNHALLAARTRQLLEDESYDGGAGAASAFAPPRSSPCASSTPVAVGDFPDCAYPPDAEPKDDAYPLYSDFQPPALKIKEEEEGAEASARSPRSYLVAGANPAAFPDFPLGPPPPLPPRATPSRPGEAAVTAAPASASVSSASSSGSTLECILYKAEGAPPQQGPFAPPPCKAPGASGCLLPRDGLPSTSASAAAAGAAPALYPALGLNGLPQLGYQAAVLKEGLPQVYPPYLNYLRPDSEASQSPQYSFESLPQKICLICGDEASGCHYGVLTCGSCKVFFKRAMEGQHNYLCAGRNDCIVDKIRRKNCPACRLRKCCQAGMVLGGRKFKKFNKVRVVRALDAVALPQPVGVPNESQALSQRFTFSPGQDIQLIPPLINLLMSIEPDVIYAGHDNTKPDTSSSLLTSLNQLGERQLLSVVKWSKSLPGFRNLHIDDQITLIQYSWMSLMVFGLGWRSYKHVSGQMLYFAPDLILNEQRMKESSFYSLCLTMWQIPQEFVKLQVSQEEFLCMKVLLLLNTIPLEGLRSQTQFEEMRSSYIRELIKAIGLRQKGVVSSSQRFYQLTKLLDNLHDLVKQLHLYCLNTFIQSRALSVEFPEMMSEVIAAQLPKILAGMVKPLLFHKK
Thyrotropin receptor (Homo sapiens), sequence (P16473 whole entry, looked up): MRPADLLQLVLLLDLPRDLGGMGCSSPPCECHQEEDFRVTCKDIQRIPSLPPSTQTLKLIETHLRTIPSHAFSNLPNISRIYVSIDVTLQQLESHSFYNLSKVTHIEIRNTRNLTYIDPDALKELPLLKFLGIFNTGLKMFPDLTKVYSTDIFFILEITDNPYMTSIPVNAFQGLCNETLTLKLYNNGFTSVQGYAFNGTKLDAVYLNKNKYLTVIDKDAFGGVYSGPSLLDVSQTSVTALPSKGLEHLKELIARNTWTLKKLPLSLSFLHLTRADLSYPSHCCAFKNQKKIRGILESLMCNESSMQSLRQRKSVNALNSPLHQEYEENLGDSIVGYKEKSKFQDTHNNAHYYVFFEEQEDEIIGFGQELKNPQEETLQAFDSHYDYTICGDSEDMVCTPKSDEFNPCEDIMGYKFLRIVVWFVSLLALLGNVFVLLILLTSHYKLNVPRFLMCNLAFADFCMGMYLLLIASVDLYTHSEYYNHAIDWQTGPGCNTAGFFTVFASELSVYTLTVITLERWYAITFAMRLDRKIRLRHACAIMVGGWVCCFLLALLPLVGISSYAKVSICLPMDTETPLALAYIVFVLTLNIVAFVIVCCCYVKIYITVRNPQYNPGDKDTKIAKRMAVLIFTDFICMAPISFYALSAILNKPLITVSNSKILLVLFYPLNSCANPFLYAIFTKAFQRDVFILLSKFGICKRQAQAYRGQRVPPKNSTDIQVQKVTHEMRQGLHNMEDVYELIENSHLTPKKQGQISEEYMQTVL
Thyrotropin-releasing hormone receptor (Homo sapiens), sequence (P34981 whole entry, looked up): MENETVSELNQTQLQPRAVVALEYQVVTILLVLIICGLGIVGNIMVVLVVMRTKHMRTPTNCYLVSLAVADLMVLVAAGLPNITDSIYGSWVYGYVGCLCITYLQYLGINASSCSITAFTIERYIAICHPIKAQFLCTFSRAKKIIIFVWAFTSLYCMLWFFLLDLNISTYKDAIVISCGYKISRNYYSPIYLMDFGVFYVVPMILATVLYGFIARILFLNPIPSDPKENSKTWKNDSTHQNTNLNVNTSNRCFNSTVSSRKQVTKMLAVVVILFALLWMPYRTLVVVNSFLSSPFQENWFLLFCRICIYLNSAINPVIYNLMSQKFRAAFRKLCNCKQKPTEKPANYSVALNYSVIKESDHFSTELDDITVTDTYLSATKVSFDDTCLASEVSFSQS
Estrogen receptor beta (Homo sapiens), sequence (Q92731 whole entry, looked up): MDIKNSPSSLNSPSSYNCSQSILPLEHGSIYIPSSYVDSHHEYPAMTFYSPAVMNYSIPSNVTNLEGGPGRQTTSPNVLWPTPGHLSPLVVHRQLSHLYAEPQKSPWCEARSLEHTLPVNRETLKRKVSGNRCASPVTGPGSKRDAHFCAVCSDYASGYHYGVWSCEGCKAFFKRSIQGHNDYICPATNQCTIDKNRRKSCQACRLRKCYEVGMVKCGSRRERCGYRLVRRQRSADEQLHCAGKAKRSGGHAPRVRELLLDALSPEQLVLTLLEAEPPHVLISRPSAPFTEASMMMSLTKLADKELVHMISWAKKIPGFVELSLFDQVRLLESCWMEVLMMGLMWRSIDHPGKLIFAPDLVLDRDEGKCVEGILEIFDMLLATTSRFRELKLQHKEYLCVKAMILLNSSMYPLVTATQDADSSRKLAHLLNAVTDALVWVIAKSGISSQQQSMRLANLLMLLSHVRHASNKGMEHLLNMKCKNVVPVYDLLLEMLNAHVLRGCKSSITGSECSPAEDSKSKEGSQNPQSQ
Estrogen receptor (Homo sapiens), sequence (P03372 whole entry, looked up): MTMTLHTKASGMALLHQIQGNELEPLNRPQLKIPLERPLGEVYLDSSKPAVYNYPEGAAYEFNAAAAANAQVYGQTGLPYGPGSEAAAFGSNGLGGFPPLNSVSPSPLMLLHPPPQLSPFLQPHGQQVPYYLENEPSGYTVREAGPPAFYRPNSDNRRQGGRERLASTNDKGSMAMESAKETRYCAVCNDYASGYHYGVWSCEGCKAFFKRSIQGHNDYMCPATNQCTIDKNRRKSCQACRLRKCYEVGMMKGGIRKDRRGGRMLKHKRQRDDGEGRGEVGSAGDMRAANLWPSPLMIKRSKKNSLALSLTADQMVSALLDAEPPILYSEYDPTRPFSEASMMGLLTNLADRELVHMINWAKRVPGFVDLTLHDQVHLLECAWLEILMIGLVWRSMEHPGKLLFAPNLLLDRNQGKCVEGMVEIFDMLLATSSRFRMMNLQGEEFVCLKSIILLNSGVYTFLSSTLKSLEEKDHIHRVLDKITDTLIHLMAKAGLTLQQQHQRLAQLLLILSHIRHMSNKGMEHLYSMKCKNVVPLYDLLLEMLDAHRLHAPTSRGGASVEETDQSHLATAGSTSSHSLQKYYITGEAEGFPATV
Androgen receptor (Homo sapiens), sequence (P10275 whole entry, looked up): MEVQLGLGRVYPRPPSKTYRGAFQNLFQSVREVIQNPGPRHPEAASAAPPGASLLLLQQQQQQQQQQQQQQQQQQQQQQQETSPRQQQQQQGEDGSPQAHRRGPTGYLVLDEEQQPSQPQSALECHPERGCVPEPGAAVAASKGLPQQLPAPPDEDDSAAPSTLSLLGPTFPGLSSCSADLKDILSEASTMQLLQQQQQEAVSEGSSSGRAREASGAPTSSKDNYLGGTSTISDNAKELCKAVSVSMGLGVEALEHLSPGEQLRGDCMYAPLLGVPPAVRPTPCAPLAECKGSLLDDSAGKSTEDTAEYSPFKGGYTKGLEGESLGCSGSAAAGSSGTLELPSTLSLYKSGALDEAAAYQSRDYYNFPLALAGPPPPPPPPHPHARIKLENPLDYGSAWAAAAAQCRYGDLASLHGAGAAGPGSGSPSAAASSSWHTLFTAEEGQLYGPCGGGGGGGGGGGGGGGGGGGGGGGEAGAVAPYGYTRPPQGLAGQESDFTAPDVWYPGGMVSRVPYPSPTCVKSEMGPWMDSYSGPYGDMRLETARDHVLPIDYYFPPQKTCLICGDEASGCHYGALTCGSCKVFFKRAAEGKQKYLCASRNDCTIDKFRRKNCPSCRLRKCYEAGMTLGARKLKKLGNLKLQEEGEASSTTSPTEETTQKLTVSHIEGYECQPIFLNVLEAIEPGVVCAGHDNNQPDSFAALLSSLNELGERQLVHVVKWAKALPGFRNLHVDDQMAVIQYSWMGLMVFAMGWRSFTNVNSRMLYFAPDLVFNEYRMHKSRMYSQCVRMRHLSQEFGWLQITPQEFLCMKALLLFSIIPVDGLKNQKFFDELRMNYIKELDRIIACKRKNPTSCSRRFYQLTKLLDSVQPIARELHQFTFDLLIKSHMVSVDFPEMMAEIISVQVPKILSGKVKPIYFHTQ

As to `CC(C)OC(=O)c1cc(C(=O)OC(C)C)cc([N+](=O)[O-])c1`, the Potency entry in [1], in assay [2], in assay [4], in assay [5], in assay [6] and in [7] was “inactive” throughout. In addition, the Potency entry in [8] and in [9] was “inactive” each time. Besides, the outcome in assay [3] was inactive.
`Clc1ccc(C(Cn2ccnc2)OCc2ccsc2Cl)c(Cl)c1` (centres undefined): the Potency in assay [1] is 10.6 µM (active); in [10] it was 23.7 µM (active); in assay [2], 29.8 µM (active); in assay [13] it was 3.35 µM (active); in [14] it was 6.68 µM (active); in [15], 8.41 µM (active). The Potency entry in assay [11], in assay [5], in assay [16], in assay [6], in assay [8] and in [9] was “inactive” throughout. Besides, the compound was classed as inactive in assay [3] and in [12].
With `Cc1ccc(CCn2c3c(c4cc(Cl)ccc42)CN(C)CC3)cn1`, the Potency entry in [17], in [18], in assay [11], in [4], in assay [5] and in assay [13] was “inactive” in each case. The Potency entry in assay [6], in assay [7], in [8] and in assay [9] was “inactive” in each case. Further, the Potency in [10] was 26.6 µM (active); in [2] it was 26.6 µM (active); in assay [14], 26.6 µM (active); in [15], 21.1 µM (active). The compound was classed as inactive in [12].
Regarding `CCCCCCCCCCCCCCCC`, the Potency result in [17], in assay [10], in assay [2], in assay [4], in assay [5] and in assay [15] was “inactive” each time. The Potency entry in [6], in [7] and in assay [19] was “inactive” throughout. Moreover, the compound was called inactive in [3] and in [12].
Take `Clc1nc2ccccc2s1`: the Potency result in assay [17], in assay [10], in [2], in assay [4], in assay [5] and in assay [14] was “inactive” in each case. Besides, the Potency entry in [15], in assay [16], in [6], in [7], in assay [8] and in assay [9] was “inactive” throughout. For the same compound, the Potency entry in assay [19] was “inactive”. The compound was classed as inactive in [3] and in [12].
In the case of `O=C1NCCN1CCN1CCC(c2cn(-c3ccc(F)cc3)c3ccc(Cl)cc23)CC1`, the Potency was 15 µM (active) in assay [17], 13.3 µM (active) in assay [10], 29.8 µM (active) in assay [4] and 29.8 µM (active) in assay [19]. Moreover, the Potency entry in assay [18], in assay [5], in assay [15], in assay [7], in [8] and in assay [9] was “inactive” throughout. Further, the result in assay [3] and in assay [12] was inactive.
With `O=C(O)CCn1c2c(c3ccccc31)C[C@H](NS(=O)(=O)c1ccc(F)cc1)CC2`, the Potency entry in [17], in [10], in assay [2], in assay [5], in [14] and in assay [15] was “inactive” each time. Besides, the Potency result in [6] and in assay [19] was “inactive” throughout.
Regarding `CCNc1nc(NC(C)CC)nc(OC)n1` (centres undefined), the Potency entry in [17], in assay [10], in [2], in assay [4], in assay [5] and in assay [14] was “inactive” in each case. Also, the Potency result in assay [15], in assay [16], in assay [7], in assay [8], in assay [9] and in assay [19] was “inactive” throughout. The compound was called inactive in assay [3] and in [12].
Regarding `CC=O`, the Potency in assay [17] was 1.28 µM (active); in assay [10], 57 µM (active); in assay [2] it was 57 µM (active); in assay [5], 10.1 µM (active); in assay [14], 32 µM (active); in assay [15], 45.3 µM (active). For the same compound, the Potency in assay [16] is 25.7 µM (active); in assay [6], 28.8 µM (active); in assay [19], 5.7 µM (active). The result in [3] was inactive. In addition, in [4], the Potency result is “inactive”.
